High-throughput results from PubChem BioAssay.
IL1B secr inh: qHTS for Inhibitors of Inflammasome Signaling: IL-1-beta AlphaLISA Primary Screen | activity change, % at 57.5 µM | THP-1 LPS/ATP IL-1B secretion, AlphaLISA, 16 h; stronger effect = lower value | actives 4.7% (n = 360,000) | AID 743279, 2014; in the data active means activity change below about -50%; inconclusive means mostly about -30% to -49%
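Secreted IL-1B measured by AlphaLISA bead assay after 16 h compound exposure of THP-1 cells; compounds (final up to 57.5 uM) added 1 h before LPS (250 ng/mL) and ATP (1.25 mM) stimulation; lower signal means less secretion.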
HT1080 IDH1KD tx: qHTS for induction of synthetic lethality in tumor cells producing 2HG: qHTS for the HT-1080-IDH1KD cell line. HT-1080 IDH1 knockdown viability, ATP luminescence, 48 h. Potency, µM (doses to about 46.1 µM), for inactives: at the top dose activity, negative = toxicity, hits mostly cytotoxic. actives 2% (n = 360,000);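 further: potency means the concentration at half of the fitted maximal effect; 0% = DMSO wells and -100% = cell-free medium wells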
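Luminescent ATP read-out (CellTiter-Glo, 10 min at room temperature) after 48 h compound exposure at 37 °C gave viability of IDH1-knockdown HT-1080 cells. Activity was normalised to DMSO and cell-free wells, then fitted as concentration-response curves.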
TDP1 cell noCPT: qHTS for Inhibitors of human tyrosyl-DNA phosphodiesterase 1 (TDP1): qHTS in cells in absence of CPT; DT40 Tdp1-/- hTDP1 cells, no CPT, ATP luminescence, 48 h; Potency, µM (doses to about 46.2 µM), inactives show at the top dose activity change, negative = growth inhibition, usual class: inhibitors; actives 15% (n = 420,000); AID 686978, 2013; further: potency means the concentration at half of the fitted maximal effect; nearly all actives have a fitted effect of over 55% in size
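DT40 Tdp1-/-;hTDP1 cells, no CPT (DMSO vehicle only), 400 cells/well; compounds pin-transferred; ≥48 hr, 37 °C; CellTiter-Glo 30 min RT dark, luminescence read.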
TDP1 cell CPT: qHTS for Inhibitors of human tyrosyl-DNA phosphodiesterase 1 (TDP1): qHTS in cells in presence of CPT. chicken DT40 Tdp1-/-;hTDP1 cells + 20 nM CPT, ATP luminescence, 48 h. Potency, µM (doses to about 46.2 µM), for inactives: at the top dose activity change, negative = growth inhibition, usual class: inhibitors. actives 12% (n = 420,000). AID 686979, 2013; further: potency means the concentration at half of the fitted maximal effect; nearly all actives have a fitted effect of over 55% in size
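Cell growth measured by CellTiter-Glo luminescence after a minimum 48 h, 37 C compound exposure with 20 nM CPT in Tdp1-knockout DT40 cells stably expressing hTDP1, seeded 400/well; qHTS titration format.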
HT1080NT lethal: qHTS for induction of synthetic lethality in tumor cells producing 2HG: qHTS for the HT-1080-NT fibrosarcoma cell line | Potency, µM (top dose mostly 46.1 µM), for inactives: at the top dose activity, negative = less viability, usual class: cytotoxic | actives 1.6% (n = 360,000) | AID 686970, 2013 | HT-1080-NT fibrosarcoma viability, CellTiter-Glo ATP luminescence, 48 h;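 further: NT is the 2HG producing partner of a matched IDH1 knockdown line; potency means the concentration at half of the fitted maximal effect; 0% = DMSO-treated cells and -100% = media-only wells without cells; nearly all actives have a fitted effect of over 55% in size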
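Fibrosarcoma NT cells, 750 per well in 5% FBS RPMI, were exposed to compound for 48 hours. Viability: CellTiter-Glo luminescence.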
* marks the source's active call; other numbers are inactive results; ? = inconclusive; . = not tested or not shown; [ ] = another dose, or the depositor's remark. This is a sample that favours compounds with a hit; in the whole collection about 19% have one here. Unless noted, the call rests on the fitted dose curve; in most records, active means well fitted curve in the direction sought with a large enough effect; inconclusive means small, poorly fitted or top-dose-only effect, or another doubt; inactive means no such curve, though single readings can be large; an effect the other way counts as inactive or inconclusive. Unless noted, on the % scale 0 is the no-effect control and ±100 the full control effect.

SMILES	IL1B secr inh	HT1080 IDH1KD tx	TDP1 cell noCPT	TDP1 cell CPT	HT1080NT lethal
C#CCOCCOCCOCCNc1nc(N2CCN(C(=O)CCCCCCCCCCNC(=O)Cn3cc(C[C@@H](C)O)nn3)CC2)nc(N2CCN(C(=O)CCCCCCCCCCNC(=O)[C@@H]([C@H](C)O)n3cc(C)nn3)CC2)n1	8.3	20.6µM*	7.31µM*	7.31µM*	18.4µM*
O=C(COC(=O)c1ccc2ccccc2c1)NCCCc1ccccc1	-9.2	15.2%	-15.7%	-3.2%	2.3%
O=C(O)C(=O)Nc1cccc(-c2nn[nH]n2)c1	.	.	-5.3%	-1.3%	.
CN(C(=O)COc1ccccc1)c1ccc([N+](=O)[O-])cc1	-23.9	0.6%	-14.0%	-9.8%	-5.3%
COc1ccc(-c2cc(C)no2)cc1S(=O)(=O)N1CCOc2ccc(Cl)cc21	30.9	1.3%	?	?	0.5%
Cc1onc(-c2ccccc2Cl)c1C(=O)N1CCN(S(=O)(=O)c2ccc(F)c(F)c2)CC1	11.5	7.2%	?	?	7.4%
CC(=O)Nc1ccc(NC(=O)c2nc(S(=O)(=O)Cc3ccc(F)cc3)ncc2Cl)cc1	.	.	0.411µM*	0.731µM*	.
COc1ccc(-c2[nH]ncc2/C=C(/C#N)C(=O)NC2CCCCCC2)cc1	-88.2*	?	18.4µM*	?	18.4µM*
CCCN1C(=O)/C(=C\C=C2/C=CN(CC)c3ccccc32)SC1=S	-11.9	9.0%	10.3µM*	?	0.0%
CC12CC(NC(=O)N1c1cccc(C(=O)Nc3ncn[nH]3)c1)c1ccccc1O2 (configuration not stated)	-68.0*	-0.5%	-3.2%	1.4%	-0.3%
CCS(=O)(=O)c1ncc(Cl)c(C(=O)N(Cc2ccccc2)c2ccc(OC)cc2)n1	.	.	0.651µM*	1.03µM*	.
Cc1ccc(C(=O)Cc2nc3ccccc3[nH]2)cc1	-101.0*	-30.1%	-28.8%	?	3.3%
CCN(Cc1ccccc1)C(=O)Cn1c(=O)n(-c2ccccc2)c(=O)c2c1c1cc(C)ccc1n2C	.	.	3.66µM*	9.2µM*	.
Cc1cc(C)cc(NC(=O)c2cn3c4c(ccc(Cl)c4c2=O)OC(C)C3)c1 (configuration not stated)	.	.	-3.5%	-0.8%	.
CCN(CC)c1ccc2cc(-c3nc(-c4cc(OC)c(OC)c(OC)c4)no3)c(=O)oc2c1	.	.	10.3µM*	20.6µM*	.
O=C(CN(C(=O)CCC(=O)Nc1nccs1)C1CCCC1)NCc1ccc2c(c1)OCO2	3.6	0.0%	-13.1%	-5.2%	1.3%
CCOc1cc(N2CCOCC2)c(OCC)cc1NC(=O)CSc1ccccc1C(=O)O	11.1	-4.4%	-18.9%	?	-0.6%
COc1ccccc1Cc1c(C2CCCCC2)nc2ccc(C)cn12	-17.0	?	23.1µM*	20.6µM*	13µM*
Cc1ccc(CSc2nc3ccsc3c(=O)n2Cc2ccccn2)cc1	?	-9.7%	16.4µM*	?	0.5%
CC(C)(C)C(=O)NCCc1csc2nc(-c3ccc(F)cc3)nn12	.	.	14.6µM*	?	.
O=C(OC1CC2CC1[C@H]1CCCCN1C2=O)N1CCN(C(=O)c2ccccc2)CC1 (some centres not stated)	18.1	?	?	1.8%	13.1%
Cc1cc(C)c(NC(=O)CSc2nc3ccccc3c(=O)n2CCCN2CCOCC2)c(C)c1	?	4.6%	?	?	19.7%
COc1ccc(C(CNC(=O)c2ccc(-c3cccc(C(F)(F)F)c3)o2)N2CCOCC2)cc1 (configuration not stated)	-27.7	-2.0%	20.6µM*	?	-3.3%
C[C@@H](NCCCc1cccc(C(F)(F)F)c1)c1cccc2ccccc12	.	.	8.41µM*	9.44µM*	.
CCc1cc(/C(Cc2csc(C)n2)=N/O)c(O)cc1O	-6.7	-3.5%	23.1µM*	?	-9.0%
